62 molecules from PubChem BioAssay AID430 (Sanford-Burnham Center for Chemical Genomics, 2006) can be followed below.

Structures are written as SMILES. The whole screen tested about 63,000 compounds, of which about 1,100 (1.7%) were called active. For the sample, actives were picked, then their nearest neighbours and some compounds at random. Measured potencies and affinities stand elsewhere. Values without a mark were called inactive. Cut-off read from the data, not from the text of the source: active = cytotoxicity above about 50%; inactive = the rest.

This test can be described thus: cytotoxicity in HPDE-C7 cells, cell-based, fluorescence, HTS (AID 430).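 Note: cells exposed to compound for 48 hours before viability readout; 0% = vehicle and 100% = reference cytotoxic drug.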 The following applies: HPDE-C7 pancreatic duct cells viability, at 10 µM, stronger effect = higher value.
As to `CCCC(=O)NC(c1ccco1)c1cc(Cl)c2cccnc2c1O` (configuration not stated), the cytotoxicity was 59.7% (active). As for `O=C(Cn1cnc2c(nnn2Cc2ccccc2F)c1=O)OCc1ccccc1`, the figure is -18.4%; as for `COC(=O)c1ccc(CSc2nc(N3CCOCC3)c3c(c2C#N)CC(C)(C)OC3)o1`, 16.6%.

On to `Cc1noc(C)c1COC(=O)c1ccc2c(c1)OCCO2`, for which the cytotoxicity is 4.3%.

Take `COc1ccc(-c2nnc3sc(-c4c(OC)cccc4OC)nn23)cc1`: the cytotoxicity is 10.9%. In the case of `CCOc1ccc2ccccc2c1C(=O)N1CCN(c2ccccc2)CC1` it was 50.5% (active); in that of `O=C(c1ccco1)N1CCN(c2nc(C(F)(F)F)nc3c2nnn3Cc2ccccc2)CC1`, 11.6%.

For the molecule `CCOC(=O)c1ccc(Oc2nc(NC)nc(SC)n2)cc1`, the cytotoxicity was -15.9%. As for `O=C(Nc1nc(-c2cccs2)c(-c2ccccc2)s1)c1ccco1`, the figure is 53.7% (active); as for `Cc1cccc(OCC(O)Cn2c(-n3nc(C)cc3C)nc3c2c(=O)[nH]c(=O)n3C)c1` (configuration not stated), -2.9%.

As to `COC(=O)c1ccc(Oc2cc(C)nc(-n3nc(C)cc3C)n2)cc1`, the cytotoxicity was 54.2% (active).

On to `O=C(Nc1ccncc1)c1cccc(F)c1`, for which the cytotoxicity was -0.4%. In the case of `CCCN(CC1CC1)C(=O)Nc1ccccc1C` it was -9.7%.

As to `Cc1nc(SCc2ccccc2)c(C(F)(F)F)c(=O)[nH]1`, the cytotoxicity is 2.3%. `CC1(C)Cc2c(C#N)c(N3CCOCC3)nc(Cc3ccccc3)c2CO1`: the cytotoxicity was 46.8%. In the case of `CSc1ccc(S(=O)(=O)Nc2ccc3c(c2)OCCO3)cc1` it was 8.6%; in that of `CCc1nc(SCC(=O)N2CCCc3ccccc32)c2c(=O)n(C)c(=O)n(C)c2n1`, -9%.

On to `CC(C)CCNC(=O)CN(CCN1CCOCC1)C(=O)Cn1nnc(-c2ccc(F)cc2)n1`, for which the cytotoxicity is 4.5%.

As to `Cc1nc2ccccc2nc1CSc1nncs1`, the cytotoxicity is 3.3%.

As to `CCOC(=O)c1cccc(C(=O)OCC)n1`, the cytotoxicity is -1%.

With `O=C1c2ccccc2-c2onc3ccc(NCCCn4ccnc4)c1c23`, the cytotoxicity is 20.3%. Regarding `Cc1nc2c(c(=O)n1CCC1=CCCCC1)c1nc3ccccc3nc1n2/N=C/c1ccco1`, the cytotoxicity was 63.7% (active).

On to `O=C(CCN1CCc2ccccc2C1)Nc1cccc(F)c1`, for which the cytotoxicity is 3.9%. Consider `CCCCOc1ccccc1NC(=O)CC1Nc2ccccc2NC1=O` (configuration not stated), for which the cytotoxicity is -9.1%. As for `O=C(c1cc(Cl)ccc1Cl)N1CCN(c2ccccn2)CC1`, the figure is 5.9%. In the case of `NC1=NC(c2ccccc2Cl)n2c(nc3ccccc32)N1` (configuration not stated) it was 7%; in that of `O=S(=O)(Nc1cccnc1)c1ccc2c(c1)OCCO2`, -9.7%. In the case of `COc1ccc(Cn2nnnc2CN2CCOCC2)cc1` it was -5.5%; in that of `O=C(O)CCCC(=O)Nc1ccccc1Br`, 5.7%. For the molecule `O=S(=O)(c1ccccc1)N1CCN(Cc2ccccc2C(F)(F)F)CC1`, the cytotoxicity is -2.9%. In the case of `COCCNC(=O)CSc1nc2cc(OC)c(OC)cc2c(=O)n1Cc1ccco1` it was -1.3%; in that of `Cn1c(=O)c2c(SC3CCCC3)nc(CC(C)(C)C)nc2n(C)c1=O`, -9%; in that of `O=C(Nc1cccc(NC(=O)c2ccc(-c3cccc(Br)c3)o2)c1)c1ccco1`, 63% (active).

For the molecule `Clc1ccc(Cn2nnc(-c3ccc(CN4CCOCC4)cc3)n2)cc1`, the cytotoxicity is -26.4%. Regarding `Cc1ccc(S(=O)(=O)C2(S(=O)(=O)c3ccc(C)cc3)CCCC2)cc1`, the cytotoxicity was 54.6% (active). As for `CCN(c1ccccc1)S(=O)(=O)c1ccc(C(=O)Nc2nnc(COC)o2)cc1`, the figure is 60.9% (active); as for `O=C(NCCc1cccc(Cl)c1)c1cccnc1`, -6%. Turning to `CN(C)S(=O)(=O)n1cnc(-c2ccccc2)c1-c1ccccc1`, the cytotoxicity was -7.9%. In the case of `COc1ccc(S(=O)(=O)N2CCN(c3cccc(C)c3C)CC2)cc1` it was 2%. In the case of `c1cncc(-c2nnc(SCc3nc4ccccc4[nH]3)o2)c1` it was -14.6%; in that of `COc1ccccc1C1NC(=O)CS1` (configuration not stated), -18.6%. `CC(=O)c1cc2c(cc1NC(=O)C1CC=CCC1C(=O)O)OCO2` (configuration not stated): the cytotoxicity was -5.7%. In the case of `COc1cccc(-c2cc(C(F)(F)F)nc(N3CCOCC3)n2)c1` it was -14%; in that of `CC1(C)C(c2cccs2)=NC(c2ccccc2)N1O` (configuration not stated), -25.9%; in that of `O=C(O)C1CCN(c2nc(-c3ccccc3)nc3c2oc2ccccc23)CC1`, 23.4%. In the case of `Cc1ccc(-c2cc(-c3ccccc3)c(C#N)c(N)n2)o1` it was 29.8%; in that of `COc1ccccc1-c1cc(C(F)(F)F)nc(N2CCCC2)n1`, -25.6%. Regarding `CCOc1ccc(-c2[nH]ncc2-c2ccc(OC)c(OC)c2)c(O)c1`, the cytotoxicity was 53.7% (active). In the case of `COc1cc(OC)cc(-c2nnc(Nc3nc4c(F)cccc4s3)o2)c1` it was 8.8%; in that of `COC(=O)COc1ccc(S(=O)(=O)NCCC2=CCCCC2)cc1C`, -2.4%; in that of `CCN(CC)S(=O)(=O)c1ccc(-c2nnc(SCC(=O)Nc3ccc4c(c3)OCO4)o2)cc1`, 3.5%. As for `CCCC(=O)N1CCN(c2ccc(NC(=O)c3cc4ccccc4o3)cc2)CC1`, the figure is -13.7%. In the case of `CCOC(=O)C1CCCN(C(=O)CN2CCN(Cc3ccc(Cl)cc3)C2=O)C1` (configuration not stated) it was -28.3%; in that of `COc1ccc(CNC(=O)C2COc3ccccc3O2)c(OC)c1` (configuration not stated), -4.4%. Take `CCOC(=O)C1CCN(Cc2c(O)ccc3ccccc23)CC1`: the cytotoxicity is -5.8%.

In the case of `N#Cc1cc2c(nc1SCC(=O)Nc1sc3c(c1C#N)CCC3)CCCCC2`, the cytotoxicity was 23.2%. As for `COC(=O)c1cc2ccsc2n1Cc1nc(-c2ccc(OC)cc2)oc1C`, the figure is -7%; as for `CCN1CCN(CCNC(=O)c2cn(C(C)c3ccccc3F)nn2)CC1` (configuration not stated), -5.9%.

As to `COC(=O)CN1CCN(C(=O)c2ccc(F)cc2)c2ccccc2C1`, the cytotoxicity is -14.6%. In the case of `Cc1cccc(CN2CCN(C(=O)c3ccccc3F)CC2)c1` it was 5.3%; in that of `CC(C)=C(C#N)c1nc2ccccc2s1`, -8.8%. In the case of `Cc1ccc(OCCn2c(C)c(/C=N/n3cnnc3)c3ccccc32)cc1` it was 41%.
